Measured values as given in PubChem BioAssay (NCI).
The panel holds about 79,000 compounds, 15% with a hit somewhere; the sample as a whole holds those more often. Values without a mark were called inactive. Active and inactive are the calls of the source. No stated cut-off is given here; in the data, active means growth inhibition above about 70%; inactive means the rest.

Experiment: NCI Yeast Anticancer Drug Screen. Data for the mlh1 rad18 strain (AID 175)
Details: S. cerevisiae mlh1 rad18 strain growth inhibition; at 50.0 µM; active compounds read high
In short: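 Cells of a genetically altered yeast strain, deficient in DNA damage repair, were treated with compound. Their growth was then compared with that of vehicle-treated cultures to give inhibition.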

| SMILES | growth inhibition |
| --- | --- |
| O=C1c2ccccc2C(=O)c2sc(Nc3cc(Cl)ccc3Cl)nc21 | 90.5% (active) |
| OCC(c1ccccc1)c1ccccc1 | 80.2% (active) |
| CN(C)c1nc(=NCc2ccco2)ss1 | 9.8% |
| C/C=C\C=N\NC(N)=S | 28.6% |
| O=C(/C=N/O)c1c(-c2ccccc2)[nH]c(-c2ccccc2)c1-c1ccccc1 | 96% (active) |
| Cc1c2ccccc2c(CO)c2cc(F)c3ccccc3c12 | 92.7% (active) |
| O=C(O)Cc1cccc2c(=O)c3cccc([N+](=O)[O-])c3[nH]c12 | 69.8% |
| Cc1ccc(SC2=C(N(C)C)C(=O)c3ccccc3C2=O)cc1 | 89.7% (active) |
| O=C1C(Cl)=C(Cl)C(=O)c2cc(Cl)c(Cl)cc21 | 87.8% (active) |
| CC1=C(C2CO2)C(=O)C(C)=C(C2CO2)C1=O (stereo not given) | 99.5% (active) |
| CCc1cc(CC)c(-c2ccco2)c(COC(=O)NC)c1 | 96.3% (active) |
| COC(=O)C(=O)N(c1cc(C)ccc1C)c1cc(C)ccc1C | 92.7% (active) |
| COC1=CC(=O)c2c(O)c3c(c(O)c2C1=O)C=C(C)OC3O (stereo not given) | 89.3% (active) |
| O=[N+]([O-])c1ccccc1NCCO | -24.9% |
| CCCCCCCCCCCCCCCC[N+](C)(C)CC(=O)O | 7.85% |
| S=C(SSSSC(=S)N1CCCCC1)N1CCCCC1 | 81% (active) |
| COC(O)C12OC3CO[Si](C(C)C)(C(C)C)O[Si](C(C)C)(C(C)C)OC3C1Oc1nc(=O)ccn12 (stereo not given) | -69.8% |
| O=C(O)c1ccccc1C(c1ccccc1)c1ccccc1 | 67% |
| OC(OC/C(I)=C(/I)COC(O)C(Cl)(Cl)Cl)C(Cl)(Cl)Cl (stereo not given) | 97.1% (active) |
| COC(C)(C)[C@@H]1CCCN1C1=C(C)C(=O)OC1 | 75.8% (active) |

| SMILES | growth inhibition |
| --- | --- |
| COc1ccc(-c2nc(C)[nH]c(=O)c2Cc2c(O)ccc3ccccc23)cc1 | 97% (active) |
| C1CCC(CCNCCC2CCCCC2)CC1 | 98.7% (active) |
| CC1=C(C)C1[N+](=O)[O-] | 62.9% |
| COc1ccc2c(c1)OC(c1ccccc1O)CC2=O (stereo not given) | 36.5% |
| CCN(CC)c1ccc(NC(CC(O)c2ccccc2)c2ccccc2)cc1 (stereo not given) | 24.5% |
| COc1cc(/C=C/C(=O)c2ccc3ccccc3c2)cc(OC)c1OC | 22.6% |
| C=CC(=C)OC | 7.5% |
| O=C1OC(=O)c2ccc([N+](=O)[O-])c3cccc1c23 | 82.8% (active) |
| CCCOC(=O)CSC#N | 98% (active) |
| CCCCN(CCCC)CCCCCCNc1cc(OC)cc2cccnc12 | 98.7% (active) |
| CN1C(Cl)=NS(=O)(=O)c2ccccc21 | 8.95% |
| COc1cc(C(=O)CBr)c2ccc(Cl)cc2n1 | 91.4% (active) |
| CCCCCCCCCCCCCCCC(=O)N(CCCN(CC)CC)C(C)CCCN(CC)CC (stereo not given) | 17.7% |
| CC1(c2ccccc2)OC1C(=O)N(c1ccccc1)c1ccccc1 (stereo not given) | 97.7% (active) |
| CCCCCCCNC1CCCc2cc(OC)ccc21 (stereo not given) | 71.2% (active) |
| Cc1ccc(S(=O)(=O)NCCSCCSCCNS(=O)(=O)c2ccc(C)cc2)cc1 | 55.2% |
| COc1ccc(C2C3CCCC(C(c4ccc(OC)cc4)N2C)C32NC(=O)NC2=O)cc1 (stereo not given) | 97.6% (active) |
| CC(C)OC1=C(Cl)C(=O)c2c(cccc2[N+](=O)[O-])C1=O | 71% (active) |
| COC(=O)c1nnn(-c2ccc(Cl)cc2Cl)c1C(=O)c1ccc(Cl)c(Cl)c1 | 98.7% (active) |
| O=Cc1cc2c(s1)C(=O)c1sccc1C2=O | 90.3% (active) |
